# PubChem BioAssay AID588342 (National Center for Advancing Translational Sciences (NCATS), 2011)
# The whole screen tested about 360,000 compounds, of which about 25,000 (6.9%) were called active. About 9% were inconclusive and are not listed. The call rests on the fitted dose curve; in most records, active means well fitted inhibition curve with a large enough effect; inconclusive means small, poorly fitted or top-dose-only effect; inactive means flat fitted curve, though single readings scatter. For the sample, actives were picked, then their nearest neighbours and some compounds at random.
# Target: Luciferin 4-monooxygenase (Photinus pyralis) (UniProt P08659)
# Test: qHTS profiling assay for firefly luciferase inhibitor/activator using purifed enzyme and Km concentrations of substrates (counterscreen for miR-21 project); further: nearly all actives have a fitted effect of over 55% in size;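 on activity change, negative = inhibition: plate controls were vehicle for no effect and reference inhibitor for full effect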
# Details: purified FLuc, luminescence inhibition; series mostly up to 57.5 µM; activity change, negative = inhibition: at the top concentration
# How it was run: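 Biochemical qHTS of compounds, final roughly 60 µM downward over six points, against 10 nM purified firefly luciferase using Km concentrations of substrates (10 uM D-luciferin, 10 uM ATP) in Tris acetate pH 7.5 buffer; luminescence output.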
# Potency means the concentration at half of the fitted maximal effect.
# Chain of Luciferin 4-monooxygenase (Photinus pyralis) (P08659 whole entry, looked up): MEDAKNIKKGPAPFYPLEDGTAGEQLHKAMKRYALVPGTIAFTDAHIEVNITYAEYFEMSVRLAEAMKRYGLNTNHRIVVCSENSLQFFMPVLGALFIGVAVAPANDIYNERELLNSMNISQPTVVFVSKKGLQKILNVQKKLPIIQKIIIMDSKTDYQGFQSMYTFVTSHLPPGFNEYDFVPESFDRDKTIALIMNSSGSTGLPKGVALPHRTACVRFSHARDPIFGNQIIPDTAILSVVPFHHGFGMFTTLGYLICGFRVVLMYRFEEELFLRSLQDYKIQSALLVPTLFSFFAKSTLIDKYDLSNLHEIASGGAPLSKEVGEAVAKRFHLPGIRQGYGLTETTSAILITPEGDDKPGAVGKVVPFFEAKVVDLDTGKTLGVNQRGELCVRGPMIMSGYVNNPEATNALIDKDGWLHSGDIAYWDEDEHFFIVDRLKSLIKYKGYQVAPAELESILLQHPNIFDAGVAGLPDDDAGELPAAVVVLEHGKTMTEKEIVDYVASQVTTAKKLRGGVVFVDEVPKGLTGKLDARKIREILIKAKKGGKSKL
SMILES,"activity change, negative = inhibition",Potency
CC(=O)c1ccc(S(=O)(=O)Nc2ccc(-c3ccc4nncn4n3)cc2)cc1,6.25% (inactive),–
COc1ccc(NC(=O)CSc2nc(N)c(-c3ccccc3)c(=O)[nH]2)cc1,8.54% (inactive),–
CCOC(=O)c1c(NC(=O)c2cc(CC)on2)sc(C(C)=O)c1C,0.398% (inactive),–
CC(C)C(=O)Nc1ccc2c(c1)oc1ccccc12,–,2.69 µM (active)
O=C(CN1C(=O)S/C(=C\c2ccccc2Cl)C1=O)NC1C=CS(=O)(=O)C1 (stereo not drawn),-2.59% (inactive),–
Brc1ccc(CN2CC[C@H]3C=CCc4cccc(c43)C2)cc1,-0.129% (inactive),–
COc1ccc2[nH]c3c(c2c1)CCN(C(=O)CCC1CCCC1)C3c1ccc(F)cc1 (stereo not drawn),-0.437% (inactive),–
CCn1c(SCC(=O)Nc2ccc(S(=O)(=O)Nc3onc(C)c3C)cc2)nnc1-c1ccccc1,2.13% (inactive),–
O=C(NCCc1ccccc1)c1ccc2c(c1)N(Cc1ccccc1)CCS2,-4.39% (inactive),–
CC(NC(=O)c1ccc(S(=O)(=O)Nc2ccccc2)cc1)c1ccc(S(N)(=O)=O)cc1 (stereo not drawn),0.247% (inactive),–
COc1cccc(NC(=O)CN(C)C(=O)CSCc2nc3scc(-c4cccs4)c3c(=O)[nH]2)c1,-4.25% (inactive),–
CCCOc1ccc(NC(=O)CC2C(=O)N(c3ccccc3)C(=O)N2Cc2ccco2)cc1 (stereo not drawn),-2.45% (inactive),–
O=c1[nH]nc(CSCc2ccccc2Cl)[nH]1,2.07% (inactive),–
CCOc1ccc(NC(=O)c2ccc(NC(=O)COC(=O)c3ccc(NC(=O)CC#N)cc3)cc2)cc1,-17.1% (inactive),–
Nc1nnn(CC(=O)N/N=C/c2ccccc2)n1,-1.5% (inactive),–
Cn1nnnc1SCCNCc1ccc(Cl)c(Cl)c1,-6.85% (inactive),–
CCN(CC)C(=O)CS(=O)CC(=O)Nc1cc(OCCOC)c(Cl)cc1Cl (stereo not drawn),0.36% (inactive),–
COc1cccc(C(=O)Nc2ccc(N3CCN(C(=O)c4ccco4)CC3)cc2)c1,-3% (inactive),–
CC(=O)N1CCN(C(=O)Nc2cccc(C(F)(F)F)c2)CC1,-0.34% (inactive),–
COc1ccc(C(=O)N2CCC(c3nc4ccccc4o3)CC2)cc1,-7.24% (inactive),–
COC(=O)c1scc(-c2ccc(C)cc2)c1S(=O)(=O)Nc1cc(Cl)c(OC)cc1OC,-2.24% (inactive),–
Cc1ccc2cc3cc(C(=O)N4CCCCCC4)oc3nc2c1,–,2.69 µM (active)
O=c1c2cc(-c3ccccc3)sc2nc2n1N=C(c1cccs1)CS2,–,0.601 µM (active)
CC1(c2ccc(Cl)cc2)NC(=O)N(CC(=O)c2ccc3c(c2)OCO3)C1=O (stereo not drawn),-20.5% (inactive),–
Cc1nnc2n1N=C(c1ccc3c(c1)NC(=O)CO3)CS2,-2.33% (inactive),–
Cc1cc(F)ccc1NC1(c2ccccc2)C(=O)c2ccccc2C1=O,-12.8% (inactive),–

SMILES,"activity change, negative = inhibition",Potency
CN(C)c1cccc(C(=O)N2CCC(n3nccc3NC(=O)C3CCOC3)CC2)c1 (stereo not drawn),-0.997% (inactive),–
CCCn1c(NCc2ccc(N(CC)CC)cc2)nc2ccccc21,-3.91% (inactive),–
O=[N+]([O-])c1ccc(F)cc1Oc1nc(-c2cccnc2)nc2ccccc12,3.95% (inactive),–
Cc1cccc(C)c1NC(=O)CNC(=O)C1CCCC1,4.17% (inactive),–
CN(CC(=O)Nc1ccc(Cl)c(C(F)(F)F)c1)C(=O)CCC(=O)c1ccccc1,-12.1% (inactive),–
O=C(Nc1ccccc1Cl)Nc1cccc2cccnc12,–,12 µM (active)
CCn1c(CNC(=O)c2ccco2)nnc1SCC(=O)Nc1cccc(F)c1,4.49% (inactive),–
COCCNC(=O)NC(=O)COC(=O)C1(c2ccc(Cl)cc2)CC1,-1.43% (inactive),–
CCOc1ccc2nc(N3CCCC(C(=O)Nc4cc(C)ccc4C)C3)sc2c1 (stereo not drawn),–,2.39 µM (active)
O=C(Cc1ccc(Cl)cc1)Nc1ccc2nn(-c3ccc(Cl)cc3)nc2c1,-0.963% (inactive),–
CC(C)CNS(=O)(=O)c1ccc(C(=O)Nc2ccc3c(c2)OCO3)cc1,0.691% (inactive),–
CCN1C(=O)/C(=C2/Sc3ccccc3N2CCCS(=O)(=O)O)SC1=S,-7.47% (inactive),–
COc1ccc(OC)c(CNC(=O)CCc2nc(-c3cccs3)no2)c1,4.41% (inactive),–
O=C(CNC(=O)OCc1ccccc1)NC1CCCCNC1=O (stereo not drawn),-1.31% (inactive),–
Cc1cc(C)cc(NC(=O)C2CCCN2S(=O)(=O)c2cccc3cccnc23)c1 (stereo not drawn),3.8% (inactive),–
C=CCOc1ccc(/C=C2\SC(=S)N(CCC(=O)O)C2=O)cc1,–,1.69 µM (active)
COc1ccc(-c2nn(-c3ccccc3)cc2/C=C\C(=O)N2CCOCC2)cc1[N+](=O)[O-],0.818% (inactive),–
OCC[C@H]1C[C@@H](O)[C@H](O)[C@@]2(OCCc3ccccc32)O1,-0.0292% (inactive),–
Clc1ccccc1CSc1nncn2c1cc1occc12,-11.8% (inactive),–
O=C(Nc1ccccc1N1CCN(C(=O)c2ccccc2)CC1)c1ccc2c(c1)OCO2,7.45% (inactive),–
CCOC(=O)C1CCN(c2c(Nc3cc(C)cc(C)c3)c(=O)c2=O)CC1,-0.907% (inactive),–
CCN1CCN(C(=O)CSc2ccc(C)cc2)CC1,-14.3% (inactive),–
CCCn1c(C)cc(/C=C(\C#N)C(=O)OCC(=O)Nc2cc(OC)c(OC)c(OC)c2)c1C,–,13.5 µM (active)
O=C(Cc1c(F)cccc1Cl)Nc1ncc([N+](=O)[O-])s1,–,21.3 µM (active)
CN1C2CCC1/C(=C\c1ccccc1Cl)C(=O)/C2=C\c1ccccc1Cl,0.824% (inactive),–
COc1ccc2c(C)c(CCC(=O)NCc3ccc(OC)c(OC)c3)c(=O)oc2c1,-2.04% (inactive),–

SMILES,"activity change, negative = inhibition",Potency
CCOc1ccc(NC(=O)CN(C)C(=O)Cc2sc(C)nc2-c2ccc(F)cc2)cc1OCC,1.86% (inactive),–
Cc1cc2c(c(=O)n1Cc1ccccc1)C1O[C@](CCCCN3C(=O)c4ccccc4C3=O)(Cc3ccccc31)O2,4.34% [at 11.5 µM] (inactive),–
CCC(=O)N1CCc2cc(S(=O)(=O)NCCC(=O)Nc3cccc(C)c3C)ccc21,-11.4% (inactive),–
O=C(N/N=C/C=C/c1ccco1)c1cccs1,–,26.9 µM (active)
CC(C)(C)c1ccc(C(=O)NCC(c2ccc(Cl)cc2)N2CCOCC2)cc1 (stereo not drawn),-10.9% (inactive),–
CCOC(=O)C1CCN(C(=O)CSc2c3c(nc4ccc(Cl)cc24)CCCC3)CC1,-13.8% (inactive),–
O=C(NCCc1c[nH]c2ccccc12)C1CCN(Cc2ccc(Br)cc2)CC1,-0.302% (inactive),–
Cc1cc2c(cc1C)C(c1cccc(OC(C)C)c1)CC(=O)N2 (stereo not drawn),3.13% (inactive),–
CC(C)Cn1cnc2c1c(=O)n(CC(O)c1ccccc1)c(=O)n2CC(C)C (stereo not drawn),1.94% (inactive),–
COc1cc(OC)c(N(C)C(=O)c2cc3c(=O)oc4ccccc4c3s2)cc1Cl,-0.794% (inactive),–
O=C(NCCc1ccccc1)c1cnc2sc(N3CCCC3)nn2c1=O,0.37% (inactive),–
CCOC(=O)CCNC(=O)N1CCCC(C(=O)c2ccccc2SC)C1 (stereo not drawn),-2.33% (inactive),–
CSc1nccc(NC(=O)c2ccc(C(C)(C)C)cc2)n1,–,1.9 µM (active)
NS(=O)(=O)c1ccccc1NC(=O)c1c(O)c2ccccc2[nH]c1=O,–,9.53 µM (active)
CCOC(=O)[C@H]1[C@H]2COc3cc(OC)ccc3[C@@H]2N2C(=O)N(c3ccc(Br)cc3)C(=O)[C@@]12C,2.63% (inactive),–
COc1cc(C(=O)Nc2cc(C(F)(F)F)ccc2-n2cncn2)cc(OC)c1OC,-1.82% (inactive),–
Cc1noc(C)c1CCC(=O)N1CCCC(CO)(Cc2ccccc2)C1 (stereo not drawn),–,19 µM (active)
Cc1ccc(OC(=O)c2ccccc2C(=O)OCC(F)(F)C(F)F)cc1,-16.5% (inactive),–
COc1ccccc1Nc1nc(N)nc(N)c1S(=O)(=O)c1ccccc1,-2.45% (inactive),–
CCOC(=O)CSc1nnc(NC(=O)c2cccc(S(=O)(=O)N3CCCCC3)c2)s1,-2.28% (inactive),–
COc1ccc(/C=C/c2nc(C#N)c(NCc3ccc(F)cc3)o2)cc1OC,-8.93% (inactive),–
Cc1cc(C)nc(SCc2ccccc2C#N)n1,0.806% (inactive),–
O=C(CN1CCN(C2CCS(=O)(=O)C2)CC1)N1N=C(c2ccc(Cl)cc2)CC1c1ccco1 (stereo not drawn),0.655% (inactive),–
O=C(Nc1ccc(N2CCOCC2)cc1)c1ccc2c(c1)OCO2,–,10.7 µM (active)
COCCNC(=S)N1CCC(NC(=O)C23CC4CC(CC(C4)C2)C3)CC1,–,inactive
Cc1cc(NC(=O)CSc2ncc(C(=O)Nc3ccc(Cl)cc3)c(=O)n2C)no1,-5.36% (inactive),–

SMILES,"activity change, negative = inhibition",Potency
Cc1[nH]n(-c2ccccc2)c(=O)c1/C=N/NC(=O)c1ccoc1C,–,21.3 µM (active)
Cc1ccc(N(CC(=O)NCc2ccc(Cl)cc2)S(=O)(=O)N(C)C)cc1,-13.2% (inactive),–
COc1ccc2oc(=O)c(C(=O)N3CCCC3)cc2c1,-13.4% (inactive),–
N/C(=N\OC(=O)c1ccc2c(c1)OCO2)c1ccc(Br)cc1,–,1.69 µM (active)
Cc1cc(Cl)ccc1C(=O)C1CCCN(C(=O)c2nonc2C)C1 (stereo not drawn),0.226% (inactive),–
COC(=O)CC1=NN(c2nc(C)cc(C)n2)C(=O)C1,-2.4% (inactive),–
COc1cc(/C=N/Nc2nc3ccccc3s2)ccc1O,–,2.39 µM (active)
CN(C(=O)CSc1nnc(C2CC2)n1C)C1CCCc2ccccc21 (stereo not drawn),1.86% (inactive),–
COc1ccc(C(=O)CSc2nnc(NC(=O)C3CC(=O)N(c4cccc(OC)c4)C3)s2)cc1 (stereo not drawn),4.63% (inactive),–
COc1ccc(NC(=O)CSc2nc3ccccc3n2CC(=O)N2CCCCC2C)cc1 (stereo not drawn),-2.28% (inactive),–
Cc1ccc(NC(=S)NCc2ccccc2Cl)c(C)c1,-7.17% (inactive),–
Clc1ccc2nc(CSc3ccccc3)cn2c1,–,0.849 µM (active)
CCOc1ccc(CNC(=O)c2cc(-c3ccc(Cl)s3)nc3ccccc23)cc1,-1.03% (inactive),–
Cc1cc(C)c2sc(NC(=O)c3ccc(S(=O)(=O)N4CCCC4)cc3)nc2c1,-1.89% (inactive),–
CCc1ccccc1NS(=O)(=O)c1ccc2nc(-c3ccccc3)[nH]c2c1,-4.06% (inactive),–
O=C(CSc1nc2ccccc2c(=O)n1CCCO)NC1CC1,0.433% (inactive),–
Cc1c(CCOC(=O)CC23CC4CC(CC(C)(C4)C2)C3)sc[n+]1Cc1ccc([N+](=O)[O-])cc1,5.92% (inactive),–
Cc1ccc(NC(=O)C(=O)NCc2ccc(/C=N/NC(=O)c3c(C)nc4cc(C)ccn34)o2)cc1,–,2.13 µM (active)
COc1cc(Cl)c(C)cc1NC(=O)CSc1nnc(-c2ccco2)n1CC(C)C,-17.6% (inactive),–
CC(C)(C)OC(=O)N/N=C/c1cn(-c2ccccc2)nc1-c1cccnc1,-11.3% (inactive),–
COc1ccc(C(=O)NC(=S)Nc2ccc(Cl)cn2)cc1OC,-5.46% (inactive),–
COc1ccc(-c2cc(C(F)(F)F)n3nc(-c4ccccc4)cc3n2)cc1OC,-0.561% (inactive),–
COC(=O)c1ccccc1NC(=O)Cn1c(=O)n(-c2cccc(C(F)(F)F)c2)c(=O)c2c(C)c(C)sc21,-7.45% (inactive),–
CCOC(=O)CCCNC(=O)COC(=O)/C=C/c1ccc2c(c1)OCO2,-6.33% (inactive),–
Cc1ccccc1OC/C(O)=C(\C#N)c1nc2ccccc2[nH]1,0.866% (inactive),–
